Structures can show the parent of a compound that is named as a salt. Unmarked numbers belong to inactive results.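 The calls were made as follows: for the amine columns active = adjusted P below 0.05 in both replicates with a change the same way and a mean fold change under 0.8 or over 1.25; inactive = the rest.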
test system: Escherichia coli IAI1; assay: fold change of Cadaverine concentration vs plate DMSO controls (fold change (ratio)); higher = more amine produced, active = hit call of the paper (significant change in both replicates, either direction); conditions: incubation time: 27 h, anaerobic, 37 °C
Outline: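 Anaerobic mGAM cultures of four gut bacterial strains were grown at 37 °C for 27 h in 80 µL wells, starting at OD 0.1 before 1:1 dilution. Compounds were at 20 µM final (sweeteners 50 µM). Whole cultures were extracted with cold acetonitrile/methanol containing 0.1% formic acid and centrifuged. Amines were quantified by LC–triple-quadrupole MS (dynamic MRM) against external calibration curves and drift-corrected within batch. Each value is the fold change versus plate DMSO controls, averaged over 2 biological replicates.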

Structure (SMILES) | fold change of Cadaverine concentration
CC(=O)[C@H]1CC[C@H]2[C@@H]3CC=C4C[C@@H](O)CC[C@]4(C)[C@H]3CC[C@]12C [Pregnenolone] (20 µM) | 0.968
CC(C(=O)O)c1ccc(N2Cc3ccccc3C2=O)cc1 (stereo unspecified) [Indoprofen] (20 µM) | 0.998
Cc1cc(O)c(C(=O)N[C@@H](C(=O)N[C@@H]2C(=O)N3C(C(=O)O)=C(CSc4nnnn4C)CS[C@H]23)c2ccc(O)cc2)cn1 [Cefpiramide] (20 µM) | 1.92 (active)
CC(C)=CCC1C(=O)N(c2ccccc2)N(c2ccccc2)C1=O [Feprazone] (20 µM) | 0.996
COC(=O)C1=C(C)NC(C)=C(C(=O)OCCN(C)Cc2ccccc2)C1c1cccc([N+](=O)[O-])c1 (stereo unspecified) [Nicardipine hydrochloride] (20 µM) | 0.995
COCCOC(=O)C1=C(C)NC(C)=C(C(=O)OC(C)C)C1c1cccc([N+](=O)[O-])c1 (stereo unspecified) [Nimodipine] (20 µM) | 1.09
NS(=O)(=O)c1cc2c(cc1Cl)N=CNS2(=O)=O [Chlorothiazide] (20 µM) | 0.97
CC(Oc1ccccc1)C(=O)N[C@@H]1C(=O)N2[C@@H]1SC(C)(C)[C@@H]2C(=O)O (stereo partly specified) [Phenethicillin potassium salt] (20 µM) | 1.06
Cc1ccc(N(CC2=NCCN2)c2cccc(O)c2)cc1 [Phentolamine hydrochloride] (20 µM) | 0.652 (active)
CC1(C)O[C@@H]2C[C@H]3[C@@H]4C[C@H](F)C5=CC(=O)CC[C@]5(C)[C@H]4[C@@H](O)C[C@]3(C)[C@]2(C(=O)CO)O1 [Flurandrenolide] (20 µM) | 0.954
NS(=O)(=O)c1cc2c(cc1C(F)(F)F)NCNS2(=O)=O [Hydroflumethiazide] (20 µM) | 1
Nc1nc(/C(=C/CC(=O)O)C(=O)N[C@@H]2C(=O)N3C(C(=O)O)=CCS[C@H]23)cs1 [Ceftibuten] (20 µM) | 0.942
O=C(O)Cc1ccc(-c2ccccc2)cc1 [Felbinac] (20 µM) | 0.989
Nc1nnc(-c2cccc(Cl)c2Cl)c(N)n1 [Lamotrigine] (20 µM) | 1.23
Nc1nc(=O)c2nc(CNc3ccc(C(=O)N[C@@H](CCC(=O)O)C(=O)O)cc3)cnc2[nH]1 [Folic acid] (20 µM) | 0.98
Nc1ccc(S(=O)(=O)NC(=O)c2ccccc2)cc1 [Sulfabenzamide] (20 µM) | 0.967
CCC(=O)O[C@]1(C(=O)SCF)[C@H](C)C[C@H]2[C@@H]3C[C@H](F)C4=CC(=O)C=C[C@]4(C)[C@@]3(F)[C@@H](O)C[C@@]21C [Fluticasone propionate] (20 µM) | 0.995
CCOC(=O)[C@H](CCc1ccccc1)N[C@@H](C)C(=O)N1[C@H](C(=O)O)C[C@@H]2CCC[C@@H]21 [Ramipril] (20 µM) | 0.964
CO/N=C(\C(=O)N[C@@H]1C(=O)N2C(C(=O)OCOC(=O)C(C)(C)C)=C(/C=C\c3scnc3C)CS[C@H]12)c1csc(N)n1 [Cefditoren Pivoxil] (20 µM) | 1.18
NC[C@H]1O[C@H](O[C@H]2[C@H](O[C@@H]3O[C@H](CO)[C@@H](O)[C@H]3O)[C@@H](O)[C@H](N)C[C@@H]2N)[C@H](N)[C@@H](O)[C@@H]1O [Ribostamycin sulfate salt] (20 µM) | 0.963
Brc1c(NC2=NCCN2)ccc2nccnc12 [Brimonidine L-tartrate] (20 µM) | 0.919
O=c1[nH]cnc2c1ncn2[C@H]1CC[C@@H](CO)O1 [Didanosine] (20 µM) | 1.69 (active)
NS(=O)(=O)Cc1noc2ccccc12 [Zonisamide] (20 µM) | 1.05
CN(C)CCC(c1ccc(Cl)cc1)c1ccccn1 (stereo unspecified) [Chlorpheniramine maleate] (20 µM) | 1.43 (active)
OCC(O)CN1CCN(c2ccccc2)CC1 (stereo unspecified) [Dropropizine] (20 µM) | 1.04
CC(=O)[C@H]1CC[C@H]2[C@@H]3CCC4=CC(=O)CC[C@]4(C)[C@H]3CC[C@]12C [Progesterone] (20 µM) | 1.03

Reference: the supplement of paper PMC12494721
